Screening results deposited in PubChem BioAssay by National Center for Advancing Translational Sciences (NCATS).
JMJD2A Tudor – inhibitors of human JMJD2A Tudor domain; O75164; AID 504339; AlphaScreen JMJD2A-Tudor / H3K4me3 peptide binding; Potency, µM (doses to about 114 µM), for inactives: at the top dose activity change, negative = inhibition, hits mostly inhibitors; 390,000 compounds, 4.4% hits; further: on the % scale 0 is the no-effect control and ±100 the full control effect; nearly all actives have a fitted effect of over 50% in size
G9a inh – blocks human histone lysine methyltransferase G9a | Q96KQ7 | G9a H3K9 monomethylation, AlphaScreen, 2 h | Potency, µM (top dose mostly 102 µM), for the others: at the top dose activity, negative = inhibition, actives largely listed as inhibitors | 350,000 compounds, 8.8% hits; further: on the % scale 0 is the no-effect control and ±100 the full control effect; nearly all actives have a fitted effect of over 75% in size
Target sequence (Q96KQ7 913-1193 limits assumed): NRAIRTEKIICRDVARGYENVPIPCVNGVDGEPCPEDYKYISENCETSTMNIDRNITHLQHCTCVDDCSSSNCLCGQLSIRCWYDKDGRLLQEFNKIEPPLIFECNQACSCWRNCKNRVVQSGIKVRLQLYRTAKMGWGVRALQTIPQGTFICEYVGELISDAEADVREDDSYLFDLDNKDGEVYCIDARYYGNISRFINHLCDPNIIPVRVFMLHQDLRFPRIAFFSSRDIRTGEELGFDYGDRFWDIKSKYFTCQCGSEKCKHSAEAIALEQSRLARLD
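Enzyme 20 nM + cpd, 15 min RT; add b-H3K9 pep 500 nM / SAM 20 uM; 2 h RT; anti-H3K9me1 Ab 0.5 ug/mL + SA donor / anti-rabbit acceptor beads 20 ug/mL each, 10 min; AlphaScreen read.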
BAZ2B inh – blocks human BAZ2B; Q9UIF8; AlphaScreen BAZ2B-H3K14Ac peptide displacement; Potency, µM (titrated, usually from 114 µM), without a hit: top-dose activity change, negative = inhibition, usual class: inhibitors; 360,000 compounds, 4.4% hits; AID 504333; further: on the % scale 0 is the no-effect control and ±100 the full control effect; nearly all actives have a fitted effect of over 60% in size
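Compounds, titrated to a top concentration of 110 uM, were incubated 30 min at room temperature with preformed BAZ2B/acetyl-K14 H3 peptide complex (50 nM each). Proximity signal was measured by AlphaScreen after 20 min with beads.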
HP1b binding inh – inhibitors of HP1-beta chromodomain binding to methylated histone tails; 390,000 compounds, 0.56% hits; P83916; Potency, µM (doses to about 114 µM), without a hit: top-dose activity change, negative = inhibition, actives largely listed as inhibitors; AlphaScreen HP1-beta / biotin-H3K9me3 peptide binding; further: nearly all actives have a fitted effect of over 70% in size
Target sequence (P83916 whole entry, looked up): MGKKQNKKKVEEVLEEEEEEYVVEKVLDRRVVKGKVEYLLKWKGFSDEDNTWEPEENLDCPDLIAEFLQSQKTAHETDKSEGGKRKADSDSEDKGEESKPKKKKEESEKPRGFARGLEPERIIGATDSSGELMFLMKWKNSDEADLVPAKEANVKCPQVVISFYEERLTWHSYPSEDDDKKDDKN
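AlphaScreen: HP1-beta (50 nM) preformed 30 min with biotin-H3(1-18)K9me3 peptide (50 nM) in PBS pH 7.4, 0.01% Tween-20. Compound added for 30 min at RT, then streptavidin donor/nickel chelate acceptor beads (10 ug/mL) for 30 min.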
Sfp PPTase inh – blocks B. subtilis Sfp PPTase activity | Q9F4F7 | Biochemical Sfp PPTase activity, qHTS | 310,000 compounds, 3.5% hits | Potency, µM, inactives show largest response in the series, negative = inhibition, hits mostly inhibitors;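 further: the enzyme is Sfp with the accession as filed and its product quenches rhodamine fluorescence; 0% = enzyme reaction without inhibitor and -100% = no enzyme wells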
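Fluorescence-quenching assay with 15 nM Sfp, 5 uM rhodamine-CoA and 12.5 uM BHQ-2-labelled ybbR peptide in pH 7.6 Hepes/MgCl2 buffer. Enzyme was pre-incubated with compound for 15 min at room temperature. Rate was taken from the 30-min fluorescence change (525/598 nm).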
L3MBTL1 block – inhibitors of human L3MBTL1; AID 485360; Q9Y468; 230,000 compounds, 0.66% hits; AlphaScreen L3MBTL1–H3K9me1 peptide binding; Potency, µM (titrated, usually from 57.1 µM), without a hit: at the highest dose activity, negative = inhibition, actives largely listed as inhibitors; further: on the % scale 0 is the no-effect control and ±100 the full control effect; nearly all actives have a fitted effect of over 60% in size
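Displacement of a biotinylated histone H3(1-15) peptide monomethylated at Lys9 (75 nM) from L3MBTL1 (50 nM) was measured by AlphaScreen after a 30 min room-temperature compound incubation; cefsulodin titration served as intraplate control.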
* marks the source's active call; other numbers are inactive results; ? = inconclusive; . = no result given; ! = a repeat was not active; [ ] = dose if it differs, or a comment. This is a sample that favours compounds with a hit; in the whole collection about 12% have one here. The call rests on the fitted dose curve; in most records, active means well fitted curve in the direction sought with a large enough effect; inconclusive means small, poorly fitted or top-dose-only effect, or another doubt; inactive means no such curve, though single readings can be large; an effect the other way counts as inactive or inconclusive. Potency means the concentration at half of the fitted maximal effect.

SMILES	JMJD2A Tudor	G9a inh	BAZ2B inh	HP1b binding inh	Sfp PPTase inh	L3MBTL1 block
Cl/C(=C\n1cncn1)c1ccc(Cl)cc1Cl	.	-31.6%[12.7 µM]	.	.	7.6%	.
Cc1ccc(NC(=O)CC(C)S(=O)(=O)c2ccc3c(c2)NC(=O)CO3)c(C)c1 (stereo unspecified)	-10.9%	1.3%[59 µM]	2.1%	19.6%	.	.
O=C(CNC(=O)c1ccccc1O)N/N=C/c1ccccn1	-9.0%	21.7%	9.8%	37.9%	-11.5%	60.6%
O=[N+]([O-])c1ccccc1S(=O)(=O)N1CCN(Cc2cc3c(cc2O)OCO3)CC1	?	2.51µM*	.	-5.1%	2.9%	?
O=C(Oc1cccc(Oc2ccccc2)c1)N1CCOCC1	8.6%	-2.9%	10.5%	39.2%	0.0%	9.2%
CCC(C)NCCC(=O)Nc1ccc(Cl)c(S(=O)(=O)Nc2ccc(Cl)cc2)c1 (stereo unspecified)	-19.0%	-41.1%	-22.3%	-4.3%	1.2%	-4.3%
CCC1CCCCN1CCn1c(=S)[nH]c2cc(OC)c(OC)cc2c1=O (stereo unspecified)	?	50.1µM*	-4.0%	25.7%	-2.0%	2.8%
CC(C)CC(NS(=O)(=O)c1cccc(C(=O)O)c1)C(=O)O (stereo unspecified)	1.4%	?	.	37.4%	5.7%	.
CCCC[n+]1ccn(-c2nc3ccccc3nc2[N-]S(=O)(=O)c2ccc(C)cc2)c1	-2.4%	17.6%[59 µM]	4.6%	53.2%	7.8%	.
CSCC[C@H](NC(=O)[C@H](CC(C)C)NC(=O)CNC(=O)[C@H](Cc1ccc(O)cc1)NC(=O)[C@H](Cc1ccccc1)NC(=O)[C@H](CCC(N)=O)NC(=O)[C@H](CCC(N)=O)NC(=O)[C@@H]1CCCN1C(=O)[C@H](CCCCN)NC(=O)[C@@H]1CCCN1C(=O)[C@@H](N)CCCN=C(N)N)C(N)=O	.	.	.	.	-1.5%	.
Cc1cccc(C)c1NC(=O)COC(=O)C1CC(=O)N(Cc2ccccc2)C1 (stereo unspecified)	-3.8%	-36.2%	?	18.0%	32.0%	-8.5%
O=C(c1cc(Cl)ccc1O)N1CCN(S(=O)(=O)c2cccs2)CC1	-5.5%	0.2%	9.8%	19.2%	.	5.5%
Cc1c(C)n(C)c2ccc(C(=O)NCCCN3CCCC3)cc12	?	50.1µM*	?	-5.0%	-1.2%	.
O=C(CSc1ccc(-c2cccs2)nn1)Nc1ccccc1	-6.9%	7.5%	-11.5%	33.4%	12.0%	.
CCc1nnc(NS(=O)(=O)c2ccc(NC(=O)/C=C/c3ccc(F)cc3)cc2)s1	-10.4%	56.2µM*	-29.6%	6.5%	23.7%	-2.4%
COC(=O)C1=C(C(=O)OC)C(C(=O)OC)C(C(=O)OC)C(C(=O)OC)(C(=O)OC)C(C(=O)OC)=C1C(=O)OC (stereo unspecified)	89.1µM*	.	.	50.1µM*	.	.
C=CC1=C(C)C2=NC1=CC1=NC(=CC3=NC(=CC4=NC(=C2)C(C)=C4CCC(=O)O)C(CCC(=O)O)=C3C)C(C=C)=C1C.[Zn]	.	.	.	.	4.47µM*	.
CCS(=O)(=O)c1oc(-c2ccc(F)cc2)nc1S(=O)(=O)c1ccccc1	-2.1%	?	-2.3%	72.3%	.	.
O=C1/C(=C\c2ccc(-c3ccccc3Cl)o2)SC(=S)N1CC1CCCO1 (stereo unspecified)	?	?	?	?	?	-7.4%
Cc1ccc(NC(=O)CCCN2C(=O)/C(=C/C=C/c3ccccc3)SC2=S)cc1	-11.7%[57.1 µM]	-2.1%[59 µM]	-10.5%	-23.9%	-6.9%	-5.4%
C[C@@](N)(C(=O)O)c1ccc(P(=O)(O)O)cc1	.	.	.	.	-1.0%	.
O=C(O)CCCN1C(=O)/C(=C/C=C/c2ccco2)SC1=S	5.62µM*	-169.9%[12.7 µM]	3.98µM*	14.1µM*	-11.8%	0.708µM*
Cc1ccc(C(=O)Nc2ccccc2C(=O)NC(Cc2c[nH]c3ccccc23)C(=O)O)cc1 (stereo unspecified)	-22.5%	23.0%[12.7 µM]	79.4µM*	-24.1%	-1.4%	5.1%
O=C(CCSc1nc(-c2ccco2)cc(C(F)(F)F)n1)N1CCCc2ccccc21	-8.7%	15.8µM*	-0.2%	44.0%	-9.8%	?
COc1ccc(CCNC(=O)CN2C(=O)COc3ccc(S(=O)(=O)N4CCCCCC4)cc32)cc1OC	-16.6%	1.4%[59 µM]	?	30.4%	.	.
SMILES	JMJD2A Tudor	G9a inh	BAZ2B inh	HP1b binding inh	Sfp PPTase inh	L3MBTL1 block
O=C(NCc1ccco1)C1CCN(C(=O)Cc2ccccc2)CC1	2.4%	3.6%[12.7 µM]	-3.8%	29.0%	8.8%	-0.9%[11.4 µM]
COc1ccc(-n2c(=O)c3c4c(sc3n3c(=S)[nH]nc23)CCCC4)cc1	56.2µM*	?	-6.7%	6.0%	-7.4%	-1.4%
Fc1ccc(-n2ncc3c(Nc4cccc(Cl)c4)ncnc32)cc1	-3.1%	0.0%[59 µM]	5.5%	25.4%	.	.
C=CCn1c(SCC(=O)c2ccccc2)nnc1-c1ccc2c(c1)OCO2	35.5µM*	20µM*	?	-19.2%	?	.
CC1=C(/C=C/C(C)=C/C=C/C(C)=C/C=C/C=C(C)/C=C/C=C(C)/C=C/C2=C(C)C(=O)C(O)CC2(C)C)C(C)(C)CC(O)C1=O (stereo unspecified)	.	.	.	.	13.4%	.
C#CCOCCOCCOCCNc1nc(N2CCN(C(=O)Cn3cc(CCO)nn3)CC2)nc(N2CCN(C(=O)[C@H](CCCCN)n3cc(CC(C)O)nn3)CC2)n1 (stereo partly specified)	89.1µM*	.	.	5.6%	.	.
CC(C)(C)c1ccccc1NC(=O)CN1C(=O)NC(Cc2ccccc2)C1=O (stereo unspecified)	-9.6%	-4.2%[0.501 µM]	70.8µM*	19.6%	.	35.0%
COc1ccc(CNCc2c(F)cccc2F)cc1OC	3.98µM*	10µM*	-39.0%	-3.7%	-7.1%	6.4%
Cc1noc(C)c1-c1ccc2ncnc(NCc3cccnc3)c2c1	.	-27.7%[0.501 µM]	.	.	28.1%	.
C/C(=N/N=C/c1ccccc1O)c1ccccc1O	7.7%	-3.4%	-2.5%	38.3%	1.4%	.
CCOc1ccc(/C=N/NC(=O)C2(O)c3ccccc3-c3ccccc32)cc1	89.1µM*	35.8%[59 µM]	0.1%	4.5%	31.4%	5.5%
O=c1c2cc(NC(=S)NCc3ccccn3)ccc2nc2n1CCCCC2	-34.5%	39.8µM*	?	20.1%	-8.5%	-12.5%
Nc1ccn([C@@H]2O[C@H](CO)[C@@H](O)C2O)c(=O)n1 (stereo partly specified)	0.7%	11.2µM*!	3.3%	20.1%	100µM*!	.
O=C(NCc1ccco1)C(Cc1ccccc1)N1C(=O)c2ccccc2C1=O (stereo unspecified)	9.6%[11.4 µM]	-33.0%[12.7 µM]	-4.3%	-18.4%	10.3%	.
COc1ccc(N/C(=C(/C(Cl)=C(Cl)Cl)[N+](=O)[O-])n2nnc3ccccc32)cc1	.	11.2µM*	50.1µM*	.	?	.
Cc1ccc(C(C#N)c2ccc3c(C(F)(F)F)cc(C(F)(F)F)nc3n2)cc1 (stereo unspecified)	5.62µM*	11.2µM*	8.91µM*	14.1µM*	6.1%	?
O=C(CCCc1ccccc1)c1ccccc1	146.1%	198.1%	156.9%	222.4%	2.5%	.
COc1ccc(/C=C2\SC(=S)N(CC(=O)NC3CCS(=O)(=O)C3)C2=O)cc1 (stereo unspecified)	-6.2%	5.7%	-17.4%	45.1%	-8.3%	.
CCOC(=O)c1c(NC(=S)Nc2ccccc2)sc2c1CC(C)(C)SC2	-28.5%	39.8µM*	?	-8.3%	-20.6%	-3.7%
CC(N=Cc1cccc(O)c1O)c1ccccc1 (stereo unspecified)	44.7µM*	1.26µM*	50.1µM*	?	?	.
O=C(O)CCNC(=O)/C(=C/C=C/c1ccccc1)NC(=O)c1ccccc1	-18.0%	39.8µM*	-3.5%	18.5%	23.6%	.
COc1cc(/C=N/N2CCN(C3c4ccccc4-c4ccccc43)CC2)cc(OC)c1O	?	1.58µM*	11.2µM*	-11.0%	39.8µM*	-8.9%
CCOc1ccc(NC(=O)c2ccc(Cl)c(NC(=O)c3ccco3)c2)cc1	-18.2%	.	3.9%	13.0%	-1.8%	-2.5%
